# Assay results published in the supplement of paper PMC3334620.
# Whole data set: some 33,000 sequences, median “E-score (-0.5 to 0.5)” near -0.016, cut for the highest 2% near 0.3. Many of the other results were omitted from the sample, so the highest values are more common in it than they were.
# Target: T1, Yer184c (UniProt P39961)
# T1 sequence: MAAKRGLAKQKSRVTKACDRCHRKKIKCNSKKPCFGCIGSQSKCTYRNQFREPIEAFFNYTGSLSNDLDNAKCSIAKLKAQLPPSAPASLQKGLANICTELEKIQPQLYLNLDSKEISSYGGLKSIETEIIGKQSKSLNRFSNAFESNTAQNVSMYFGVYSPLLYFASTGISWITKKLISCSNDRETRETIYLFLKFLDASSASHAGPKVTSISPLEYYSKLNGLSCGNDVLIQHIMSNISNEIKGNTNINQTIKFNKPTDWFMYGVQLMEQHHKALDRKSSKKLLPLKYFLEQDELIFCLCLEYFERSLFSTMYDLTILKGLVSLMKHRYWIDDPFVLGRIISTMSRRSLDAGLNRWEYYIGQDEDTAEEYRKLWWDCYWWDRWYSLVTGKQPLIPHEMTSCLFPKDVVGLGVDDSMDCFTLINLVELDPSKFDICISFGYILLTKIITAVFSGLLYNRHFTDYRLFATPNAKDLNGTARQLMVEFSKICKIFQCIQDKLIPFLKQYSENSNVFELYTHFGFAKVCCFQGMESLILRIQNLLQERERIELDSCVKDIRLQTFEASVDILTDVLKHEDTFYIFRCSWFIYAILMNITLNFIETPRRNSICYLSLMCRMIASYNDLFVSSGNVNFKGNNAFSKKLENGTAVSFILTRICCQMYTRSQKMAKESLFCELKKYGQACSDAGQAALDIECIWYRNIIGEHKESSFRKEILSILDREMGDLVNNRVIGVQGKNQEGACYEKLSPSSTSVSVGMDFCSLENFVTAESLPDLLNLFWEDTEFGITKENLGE
# Assay: PBM E-score (8-mer binding enrichment) (E-score (-0.5 to 0.5)); higher = stronger / more preferred TF binding
# Details: protein concentration: 100 nM; construct: GST-full length
# Summary of the method: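 E-scores (a modified Wilcoxon-Mann-Whitney statistic) were assigned by the Universal PBM Analysis Suite to every ungapped eight-base word pooled with its reverse complement. The input came from universal all-10-mer Agilent arrays made double-stranded by primer extension and probed with GST-tagged yeast transcription factors at about 100-200 nM. Fluorescent anti-GST detected bound protein, and masliner normalised the scans.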
row,Sequence,PBM E-score
1,CCGCCGGA,0.316
2,CTTCGGAA,0.394
3,CTACGGAG,0.0895
4,ACCCCGGA,0.142
5,GATAAAAC,0.305
6,CGGAATAC,0.353
7,GAACACCC,-0.0175
8,AACCGAAT,0.199
9,AATCGGCA,0.289
10,AGCCGAGA,0.326
11,CGGAAACA,0.314
12,CCTGCTGC,-0.143
13,ACCCGGCG,0.198
14,AATCCGTA,0.0372
15,GCCGAAGC,0.246
16,ACCCCGGC,0.0581
17,TATATAAA,0.289
18,CGGAAATA,0.424
19,GGCCGATA,0.264
20,GATTCGAC,-0.112
21,CATTCGAG,-0.0644
22,GAACGGAA,0.267
23,AACCGAGT,0.0155
24,CCCTTGAA,-0.0291
25,CTCAGTAA,-0.0129

row,Sequence,PBM E-score
1,AATATTCC,0.342
2,CCGGTTTC,0.244
3,ACTCGGCA,0.299
4,GACCTAAA,0.0912
5,ACGGACGA,0.237
6,AGATTCCG,0.338
7,CGAGCTCG,0.308
8,ATCCGGCG,0.321
9,CCATAGCG,-0.124
10,GGGCATTA,-0.199
11,ATCCGACA,0.162
12,CCAGCCTA,-0.206
13,AATGGGTC,-0.184
14,GCGGATCC,0.161
15,CCGGCCAC,0.24
16,CGGTACCC,-0.0697
17,CGATATTA,0.343
18,ATTTCTTG,0.216
19,ACCATTCA,0.00717
20,AACCAAAC,-0.103
21,ACTGCCTC,-0.229
22,AACGCCGC,0.116
23,GGTCCGAA,0.303
24,ATCCGAAG,0.302
25,CTAATAAA,0.0623

row,Sequence,PBM E-score
1,AAGAGGAA,0.23
2,AATCTCCG,0.3
3,AATCGGAT,0.327
4,CGGACAAC,0.373
5,AGGCGGTA,-0.135
6,ATTTAGTC,0.133
7,ACGGAAAT,0.39
8,TCGATTAA,0.148
9,CCGGGATC,0.339
10,GATTAAAA,0.296
11,CCCGGCGC,0.216
12,ATGCATTA,0.0989
13,ATAGAAAA,-0.0185
14,AATTCCGC,0.208
15,AGCGGCCG,0.315
16,ATCGCCGC,0.206
17,GCTCCGGA,0.367
18,CTACTGGA,-0.271
19,CCGCCGTC,-0.00239
20,ACGGCTAA,0.233
21,ACCGCATG,0.0226
22,AGCCAAGG,-0.16
23,ATTTATCA,0.258
24,AAGTAGCC,-0.0314
25,GTTCGCGA,0.311

row,Sequence,PBM E-score
1,GGCGGCAC,0.0696
2,ATCCGGAT,0.442
3,CCGCAAAC,0.144
4,ACTAGTGA,-0.172
5,TGCCGTAA,0.0109
6,AATCTGTA,0.116
7,GATATACA,0.128
8,GCGGCGAA,0.27
9,TCAAGCCA,-0.0394
10,GCACTACA,-0.142
11,TATGCCGA,0.28
12,GGCGGAAA,0.108
13,CGAACACG,0.172
14,ACTCCGTG,0.1
15,ATCTCCGC,0.14
16,CTCCGGCC,0.125
17,ATATAAAA,0.278
18,GAGCCCCA,-0.266
19,GCCCGAAC,0.0908
20,GCGGACAA,0.298
21,CTTCGGTA,0.235
22,CACGGAAG,0.149
23,GACAGTAC,0.135
24,TGGATAAA,0.18
25,AGGTCGAA,-0.0466

row,Sequence,PBM E-score
1,CCGGACGA,0.323
2,AAAGCCGT,0.262
3,ACGGATGA,0.0817
4,CAGGAACG,-0.0846
5,AGCGCCCG,0.113
6,GATTTCGA,0.042
7,AGTTTCCG,0.392
8,GATGCCGA,0.319
9,GGAGTACC,-0.219
10,ACGCCAAT,-0.0124
11,CGCATGAG,-0.284
12,AACGCCGT,0.119
13,AGCTCGGA,0.159
14,ATCGTGGC,-0.101
15,CGAGCCCC,-0.186
16,GTATCTTA,0.197
17,CGGTAAAG,0.314
18,AAGGTGAA,-0.0939
19,TCAATGGA,-0.0551
20,CATCTCGG,0.272
21,AAGGGCCC,-0.28
22,CTTCCGGA,0.402
23,ATAAATTG,0.254
24,ACTTGCCA,-0.078
25,TGGAACCA,0.138

row,Sequence,PBM E-score
1,ATAGCCGC,0.0602
2,ATGTCCGA,0.231
3,TAAATTCA,-0.0563
4,ACAATCGT,-0.28
5,CGTGGCAA,-0.0803
6,ATATCCGA,0.343
7,GGGAACAC,0.221
8,ACCGGCGC,0.226
9,GAGTCGTA,-0.0554
10,AACAACCT,-0.0961
11,AAGATAGT,0.108
12,AGCCGAGG,0.336
13,AAATCCGT,0.181
14,GAATCTAC,0.0543
15,ATCAATGA,0.2
16,CACGGGGC,-0.0464
17,AAATATTA,0.206
18,AGTGTGCA,-0.0513
19,TCTCAAGA,-0.0209
20,AGTTCGAG,-0.00888
21,GCTCTTCA,-0.187
22,ATAGTGAC,-0.0492
23,ATATCCTA,-0.0362
24,ACTCGGCG,0.325
25,ATGATAAA,0.271

row,Sequence,PBM E-score
1,ATATTAAA,0.368
2,AGAAAACC,0.0683
3,GAGCCAAA,-0.115
4,CAAGCCCA,-0.326
5,AGTATAAA,0.365
6,GTTATAAA,0.0949
7,CGGGTTCC,0.246
8,GTATCGGA,0.208
9,CCTCCGAA,0.0955
10,ACGGCAGC,0.161
11,ATAGAAAG,-0.0692
12,CCGCGGCG,0.326
13,ACGGCAAA,0.211
14,CGGCCGAA,0.415
15,GGGAATAC,0.0278
16,CGGTAGTA,0.0519
17,ATAGAGAA,0.103
18,AGTAGCTC,-0.00154
19,GGACCTGA,-0.0219
20,TAACCATA,-0.0927
21,TGGCTCAA,-0.0833
22,GTTGTACA,0.277
23,CGGCCCCA,-0.282
24,ATGGCCTC,-0.106
25,CTGGAACA,0.122

row,Sequence,PBM E-score
1,ATTTATAC,0.28
2,CCGGTTAA,0.297
3,GCCGGTGA,0.235
4,GAGAGCGC,-0.218
5,ATCGGCAG,0.247
6,CACCCGGG,0.189
7,TGACTACA,-0.022
8,GTTGGTTA,-0.0114
9,ATTTTTCG,0.314
10,GCACCGGC,0.234
11,ATCCGAAA,0.321
12,GCCGATAC,0.13
13,TATGTACA,-0.0329
14,TCCCGGGA,0.337
15,ATAGAAAT,0.318
16,ATAGTCGA,0.0238
17,CGATCACG,0.165
18,TAAAAGTA,0.161
19,GCGGATTA,0.0175
20,AGAGATCT,-0.168
21,AGATGGCG,0.0474
22,GGGACGAA,0.0852
23,ACAGCGAA,0.117
24,GAGAGGGC,-0.293
25,CACTTATC,-0.0553

row,Sequence,PBM E-score
1,CTGCCTCC,-0.339
2,AAATTTAT,0.286
3,CGGGGAAA,0.15
4,GCGCGGCA,0.158
5,TGCCCGAA,0.0801
6,ATGGCCGG,0.215
7,AGCCCTCC,-0.201
8,AAATGCCC,-0.175
9,TAGCACGA,0.0455
10,ACGGATAG,0.139
11,ATCCTTGC,-0.0624
12,CAGCCGGC,0.391
13,AAACCGGG,0.0839
14,GACCAAAA,0.309
15,CCTGTCAG,-0.101
16,ACCGAAAG,0.181
17,CATGCAAC,-0.00764
18,GGGCATGA,-0.275
19,AACTTTCA,0.122
